A number with no mark means an inactive call.
compound: C#CCNC(=O)CCSSCCC(=O)NCCc1ccc(C=O)c(C=O)c1; assay: lysine labeling ratio R10:1 (500 µM / 50 µM probe), SILAC-ABPP in living cells; higher = lower intrinsic lysine reactivity toward the probe, active = 2 or less; conditions: HeLa; probe concentrations 500 vs 50 µM
How it was run: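 With forward and reverse label swaps, light and heavy SILAC HeLa cells, alive and in PBS at room temperature, were exposed to either 500 µM or 50 µM of an alkyne-tagged lysine probe bearing a disulfide link. After mixing, lysates were clicked to biotin-azide, cut with trypsin, pulled down on neutravidin, freed with DTT, alkylated and analysed on a TIMS-TOF Pro by LC-MS/MS. The per-lysine value R is the median over forward and reverse replicates of the filtered median high-probe/low-probe MS1 peptide ratio. It is capped at 20.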

UniProt P35579, sequence (P35579 whole entry): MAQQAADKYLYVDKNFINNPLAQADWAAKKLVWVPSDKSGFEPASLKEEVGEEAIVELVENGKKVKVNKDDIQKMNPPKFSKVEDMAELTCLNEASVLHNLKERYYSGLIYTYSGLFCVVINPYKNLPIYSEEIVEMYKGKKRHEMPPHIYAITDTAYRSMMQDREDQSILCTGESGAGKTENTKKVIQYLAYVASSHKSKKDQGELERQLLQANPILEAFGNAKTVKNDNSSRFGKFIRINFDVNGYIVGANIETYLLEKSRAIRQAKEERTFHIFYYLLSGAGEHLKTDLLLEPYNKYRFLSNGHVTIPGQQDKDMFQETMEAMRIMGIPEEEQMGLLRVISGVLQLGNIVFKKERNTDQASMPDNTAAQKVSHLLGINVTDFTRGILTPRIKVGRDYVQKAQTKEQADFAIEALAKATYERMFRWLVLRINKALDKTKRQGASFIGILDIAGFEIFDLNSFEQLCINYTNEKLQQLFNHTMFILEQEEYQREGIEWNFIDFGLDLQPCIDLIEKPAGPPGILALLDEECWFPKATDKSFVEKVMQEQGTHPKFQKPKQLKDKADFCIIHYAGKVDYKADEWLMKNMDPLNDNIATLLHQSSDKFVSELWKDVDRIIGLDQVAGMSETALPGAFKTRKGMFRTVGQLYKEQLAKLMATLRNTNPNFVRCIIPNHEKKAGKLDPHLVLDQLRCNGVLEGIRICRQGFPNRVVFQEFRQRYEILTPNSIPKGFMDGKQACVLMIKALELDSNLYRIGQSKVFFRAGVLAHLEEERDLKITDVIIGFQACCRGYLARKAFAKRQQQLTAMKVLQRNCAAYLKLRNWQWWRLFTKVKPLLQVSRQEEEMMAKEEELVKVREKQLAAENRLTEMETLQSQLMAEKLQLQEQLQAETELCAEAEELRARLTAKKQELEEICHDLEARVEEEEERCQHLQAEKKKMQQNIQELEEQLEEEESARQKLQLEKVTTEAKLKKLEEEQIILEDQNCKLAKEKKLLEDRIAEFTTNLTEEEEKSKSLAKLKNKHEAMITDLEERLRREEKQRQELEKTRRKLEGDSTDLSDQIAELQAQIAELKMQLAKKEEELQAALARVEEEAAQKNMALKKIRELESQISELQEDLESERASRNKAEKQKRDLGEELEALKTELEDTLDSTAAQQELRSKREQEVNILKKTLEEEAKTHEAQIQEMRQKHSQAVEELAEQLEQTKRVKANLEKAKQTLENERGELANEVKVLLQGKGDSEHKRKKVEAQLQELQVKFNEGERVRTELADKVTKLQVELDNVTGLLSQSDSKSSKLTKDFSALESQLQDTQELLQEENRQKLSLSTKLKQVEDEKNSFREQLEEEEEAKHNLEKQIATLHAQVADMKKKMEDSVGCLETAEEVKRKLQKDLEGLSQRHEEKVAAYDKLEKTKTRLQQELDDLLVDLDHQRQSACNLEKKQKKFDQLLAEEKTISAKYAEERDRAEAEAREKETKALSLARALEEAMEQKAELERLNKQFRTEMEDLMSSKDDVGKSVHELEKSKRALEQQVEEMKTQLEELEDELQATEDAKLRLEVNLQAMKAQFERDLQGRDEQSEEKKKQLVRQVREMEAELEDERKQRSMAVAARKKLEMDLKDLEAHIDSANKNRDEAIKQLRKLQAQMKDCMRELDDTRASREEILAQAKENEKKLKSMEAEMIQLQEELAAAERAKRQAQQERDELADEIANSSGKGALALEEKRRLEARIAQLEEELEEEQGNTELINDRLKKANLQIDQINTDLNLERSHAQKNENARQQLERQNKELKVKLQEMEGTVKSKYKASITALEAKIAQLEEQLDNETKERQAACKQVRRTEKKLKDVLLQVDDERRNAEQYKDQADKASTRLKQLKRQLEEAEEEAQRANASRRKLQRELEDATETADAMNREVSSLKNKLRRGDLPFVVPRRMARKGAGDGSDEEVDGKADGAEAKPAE
UniProt P21589, sequence (P21589 whole entry): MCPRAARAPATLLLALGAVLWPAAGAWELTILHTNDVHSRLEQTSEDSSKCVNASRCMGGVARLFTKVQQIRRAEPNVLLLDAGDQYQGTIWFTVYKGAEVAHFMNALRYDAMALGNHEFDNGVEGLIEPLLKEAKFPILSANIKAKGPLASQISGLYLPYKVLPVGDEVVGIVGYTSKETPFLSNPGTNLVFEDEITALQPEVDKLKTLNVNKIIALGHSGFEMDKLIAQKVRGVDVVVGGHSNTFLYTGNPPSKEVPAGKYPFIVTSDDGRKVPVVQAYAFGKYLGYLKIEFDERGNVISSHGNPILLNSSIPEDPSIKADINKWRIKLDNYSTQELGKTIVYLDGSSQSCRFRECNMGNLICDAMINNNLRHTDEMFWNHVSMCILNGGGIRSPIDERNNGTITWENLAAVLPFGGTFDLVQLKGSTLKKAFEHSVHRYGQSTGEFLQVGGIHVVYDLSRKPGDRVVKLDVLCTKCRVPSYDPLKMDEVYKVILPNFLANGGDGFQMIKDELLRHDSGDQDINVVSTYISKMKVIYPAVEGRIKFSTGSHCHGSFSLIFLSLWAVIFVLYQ
UniProt Q5XKE5, sequence (Q5XKE5 whole entry): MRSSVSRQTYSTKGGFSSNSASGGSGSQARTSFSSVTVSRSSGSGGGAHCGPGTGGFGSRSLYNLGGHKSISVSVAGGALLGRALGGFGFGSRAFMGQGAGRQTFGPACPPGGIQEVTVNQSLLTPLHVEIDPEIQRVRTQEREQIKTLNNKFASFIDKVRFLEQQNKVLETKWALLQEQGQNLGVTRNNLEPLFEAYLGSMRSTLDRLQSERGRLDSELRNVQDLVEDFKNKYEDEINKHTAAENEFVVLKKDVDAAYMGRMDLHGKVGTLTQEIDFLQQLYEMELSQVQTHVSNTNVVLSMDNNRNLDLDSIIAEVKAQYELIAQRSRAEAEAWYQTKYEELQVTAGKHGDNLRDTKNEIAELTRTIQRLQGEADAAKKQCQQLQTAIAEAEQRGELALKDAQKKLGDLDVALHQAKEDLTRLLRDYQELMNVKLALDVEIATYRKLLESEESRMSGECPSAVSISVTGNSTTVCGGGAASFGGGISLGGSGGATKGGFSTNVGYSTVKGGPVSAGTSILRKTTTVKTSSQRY
UniProt O00159, sequence (O00159 whole entry): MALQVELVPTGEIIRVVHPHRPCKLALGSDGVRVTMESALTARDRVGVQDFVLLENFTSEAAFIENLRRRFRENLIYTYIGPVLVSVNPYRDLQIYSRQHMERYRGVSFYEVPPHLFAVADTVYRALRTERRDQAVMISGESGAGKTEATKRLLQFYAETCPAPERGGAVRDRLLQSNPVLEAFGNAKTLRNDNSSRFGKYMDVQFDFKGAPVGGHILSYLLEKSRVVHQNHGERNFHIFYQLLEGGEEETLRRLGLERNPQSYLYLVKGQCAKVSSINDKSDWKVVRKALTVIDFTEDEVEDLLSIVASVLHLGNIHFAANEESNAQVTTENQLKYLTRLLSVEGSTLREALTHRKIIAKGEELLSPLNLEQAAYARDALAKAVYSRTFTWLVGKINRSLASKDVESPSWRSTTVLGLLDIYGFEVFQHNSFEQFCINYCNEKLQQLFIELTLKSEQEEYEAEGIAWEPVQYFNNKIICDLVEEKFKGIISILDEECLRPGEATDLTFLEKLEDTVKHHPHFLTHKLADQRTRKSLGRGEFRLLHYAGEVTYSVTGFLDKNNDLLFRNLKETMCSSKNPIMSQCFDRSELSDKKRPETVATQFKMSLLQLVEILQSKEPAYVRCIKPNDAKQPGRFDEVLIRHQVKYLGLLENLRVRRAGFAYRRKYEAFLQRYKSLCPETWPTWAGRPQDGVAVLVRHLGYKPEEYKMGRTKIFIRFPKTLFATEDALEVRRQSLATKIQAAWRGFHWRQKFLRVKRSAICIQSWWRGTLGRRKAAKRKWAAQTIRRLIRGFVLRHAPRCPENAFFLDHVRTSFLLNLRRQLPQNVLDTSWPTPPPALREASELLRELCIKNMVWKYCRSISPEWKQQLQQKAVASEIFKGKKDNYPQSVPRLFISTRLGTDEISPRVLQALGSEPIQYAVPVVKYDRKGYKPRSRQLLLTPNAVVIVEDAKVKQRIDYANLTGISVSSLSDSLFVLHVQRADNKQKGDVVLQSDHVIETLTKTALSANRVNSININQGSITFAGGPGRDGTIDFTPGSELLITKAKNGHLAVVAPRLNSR
UniProt Q9UQ80, sequence (Q9UQ80 whole entry): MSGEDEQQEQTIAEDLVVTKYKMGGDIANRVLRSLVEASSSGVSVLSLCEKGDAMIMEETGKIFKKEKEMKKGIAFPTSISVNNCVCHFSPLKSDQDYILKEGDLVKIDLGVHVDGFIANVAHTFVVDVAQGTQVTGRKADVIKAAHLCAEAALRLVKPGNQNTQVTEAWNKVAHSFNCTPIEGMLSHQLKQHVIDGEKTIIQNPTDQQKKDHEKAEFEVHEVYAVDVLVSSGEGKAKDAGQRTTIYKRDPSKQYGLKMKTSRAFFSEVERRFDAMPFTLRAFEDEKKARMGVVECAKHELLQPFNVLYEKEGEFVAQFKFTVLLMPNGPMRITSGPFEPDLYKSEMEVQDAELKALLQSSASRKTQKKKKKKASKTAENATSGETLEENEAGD
UniProt Q10471, sequence (Q10471 whole entry): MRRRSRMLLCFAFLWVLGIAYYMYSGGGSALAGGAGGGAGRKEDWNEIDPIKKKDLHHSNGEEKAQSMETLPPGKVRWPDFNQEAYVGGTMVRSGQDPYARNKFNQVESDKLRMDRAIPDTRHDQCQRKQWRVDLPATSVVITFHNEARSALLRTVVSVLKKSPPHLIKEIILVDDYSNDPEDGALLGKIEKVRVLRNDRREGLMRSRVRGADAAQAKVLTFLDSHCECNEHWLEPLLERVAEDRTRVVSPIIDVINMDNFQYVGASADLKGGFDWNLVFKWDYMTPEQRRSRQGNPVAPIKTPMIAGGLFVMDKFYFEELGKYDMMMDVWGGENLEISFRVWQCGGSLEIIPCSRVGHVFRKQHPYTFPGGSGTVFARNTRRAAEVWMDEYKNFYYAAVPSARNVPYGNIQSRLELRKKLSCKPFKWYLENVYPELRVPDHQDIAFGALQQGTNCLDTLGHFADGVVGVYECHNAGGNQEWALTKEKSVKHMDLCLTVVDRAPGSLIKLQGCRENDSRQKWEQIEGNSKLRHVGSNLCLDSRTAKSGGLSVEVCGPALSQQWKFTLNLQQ

Row | Target | lysine labeling ratio R10:1
1 | MAGT1 (lysine site: K66) (UniProt Q9H0U3) | 4.14
2 | PA2G4 (lysine site: K288) (UniProt Q9UQ80) | 0.997 (active)
3 | CCT8 (lysine site: K37) (UniProt P50990) | 1.6 (active)
4 | L1CAM (lysine site: K62) (UniProt P32004) | 2.25
5 | ARPC2 (lysine site: K186) (UniProt O15144) | 1.46 (active)
6 | UniProt P05106 (lysine site: K98) | 1.59 (active)
7 | SERPINH1 (lysine site: K190) (UniProt P50454) | 2.12
8 | UniProt Q6NZI2 (lysine site: K258) | 9.27
9 | CLTC (lysine site: K619) (UniProt Q00610) | 2.75
10 | RPL28 (lysine site: K19) (UniProt P46779) | 0.79 (active)
11 | MYH9 (lysine site: K1219) (UniProt P35579) | 2.49
12 | FAT4 (lysine site: K1809) (UniProt Q6V0I7) | 1.9 (active)
13 | UniProt Q15149 (lysine site: K877) | 2.95
14 | MYO1C (lysine site: K667) (UniProt O00159) | 2.86
15 | UniProt P55072 (lysine site: K696) | 1.22 (active)
16 | ITGA6 (lysine site: K615) (UniProt P23229) | 6.91
17 | UniProt P61981 (lysine site: K10) | 4.23
18 | IGF2R (lysine site: K1924) (UniProt P11717) | 3.04
19 | CLU (lysine site: K62) (UniProt P10909) | 1.13 (active)
20 | UniProt O60245 (lysine site: K810) | 0.802 (active)

Row | Target | lysine labeling ratio R10:1
21 | AHNAK (lysine site: K326) (UniProt Q09666) | 1.7 (active)
22 | GALNT2 (lysine site: K103) (UniProt Q10471) | 2.75
23 | HNRNPM (lysine site: K242) (UniProt P52272) | 1.67 (active)
24 | EZR (lysine site: K143) (UniProt P15311) | 2.46
25 | EIF2S3 (lysine site: K70) (UniProt P41091) | 3.79
26 | C3 (lysine site: K692) (UniProt P01024) | 7.71
27 | ATP1B1 (lysine site: K113) (UniProt P05026) | 1.86 (active)
28 | IQGAP1 (lysine site: K368) (UniProt P46940) | 3.38
29 | UniProt Q5XKE5 (lysine site: K253) | 2.87
30 | SHMT2 (lysine site: K103) (UniProt P34897) | 4.3
31 | MCAM (lysine site: K153) (UniProt P43121) | 4.14
32 | UniProt P21589 (lysine site: K232) | 1.92 (active)
33 | UniProt P21589 (lysine site: K471) | 1.6 (active)
34 | EPCAM (lysine site: K129) (UniProt P16422) | 6.18
35 | HSPE1 (lysine site: K99) (UniProt P61604) | 4.89
36 | THBS1 (lysine site: K430) (UniProt P07996) | 3.67
37 | MTDH (lysine site: K195) (UniProt Q86UE4) | 1.36 (active)
38 | ITGA2 (lysine site: K821) (UniProt P17301) | 3.08
39 | PLXNB2 (lysine site: K941) (UniProt O15031) | 2.31
40 | MYH9 (lysine site: K613) (UniProt P35579) | 1.78 (active)
